Measurements: PubChem BioAssay (Tox21)
Records with an inconclusive call do not appear. The source made the active and inactive calls. Unless noted, calls come from the whole dose curve; as a rule, active = well fitted curve in the direction sought with a large enough effect in the repeat runs; inconclusive = weak or mixed curves; inactive = no such curve, though single readings can be large; an effect the other way counts as inactive or inconclusive.

Tests used:
[1] = qHTS RealTime-Glo MT Cell Viability Assay in HEK293 cells - 0 hour (AID 1224880); note: top concentration of the series differs between compounds; nearly all actives have a fitted effect of over 45% in size
Summary of the method: (§1)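 Viable HEK293 cells reduce a cell-permeant prosubstrate; the product diffuses out and is consumed by NanoLuc in the medium to give light. Compounds went in after a 5 h incubation and plates were read over the treatment course.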

[2] = A CellTox Green Cytotoxicity Assay to monitor cytotoxicity in HEK293 cells - 32 hour (AID 1224881); note: nearly all actives have a fitted effect of over 40% in size
Summary of the method: (§2)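 Fluorescence intensity, read at 0, 8, 16, 24, 32 and 40 h of compound treatment, reflected dye binding to DNA of dead HEK293 cells; compounds (23 nL, DMSO) were added 5 h after plating cells with reagent.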

[3] = A CellTox Green Cytotoxicity Assay to monitor cytotoxicity in HepG2 cells - 0 hour (AID 1224882); note: nearly all actives have a fitted effect of over 35% in size
Summary of the method: (§3)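 Using 1536-well format, dye-containing HepG2 suspension was seeded, allowed 5 h at 37 C/5% CO2, dosed by pintool with compounds, positive and negative controls, and imaged for fluorescence across 40 h.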

[4] = A CellTox Green Cytotoxicity Assay to monitor cytotoxicity in HepG2 cells - 32 hour (AID 1224883); note: nearly all actives have a fitted effect of over 50% in size
Summary of the method: as §3

[5] = A CellTox Green Cytotoxicity Assay to monitor cytotoxicity in HEK293 cells - 8 hour (AID 1224884); note: nearly all actives have a fitted effect of over 35% in size
Summary of the method: as §2

[6] = qHTS RealTime-Glo MT Cell Viability Assay in HepG2 cells - 16 hour (AID 1224885); note: nearly all actives have a fitted effect of over 50% in size
Summary of the method: (§4)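 Tox21 10K library screened in qHTS format on HepG2 cells carrying RealTime-Glo reagents. Compounds were added after a 5 h preincubation, and the luminescent signal from continuous culture was measured repeatedly during 40 h treatment.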

[7] = qHTS RealTime-Glo MT Cell Viability Assay in HEK293 cells - 8 hour (AID 1224887); note: top concentration of the series differs between compounds; nearly all actives have a fitted effect of over 50% in size
Summary of the method: as §1

[8] = A CellTox Green Cytotoxicity Assay to monitor cytotoxicity in HEK293 cells - 16 hour (AID 1224888); note: nearly all actives have a fitted effect of over 35% in size
Summary of the method: as §2

[9] = qHTS RealTime-Glo MT Cell Viability Assay in HepG2 cells - 0 hour (AID 1224889); note: nearly all actives have a fitted effect of over 50% in size
Summary of the method: as §4

[10] = A CellTox Green Cytotoxicity Assay to monitor cytotoxicity in HepG2 cells - 8 hour (AID 1224890); note: nearly all actives have a fitted effect of over 45% in size
Summary of the method: as §3

[11] = qHTS assay to identify small molecule antagonists of the estrogen receptor alpha (ER-alpha) signaling pathway using the BG1 cell line in the presence of 0.1 nM 17-beta-estradiol - cell viability counter screen (AID 1259241); note: nearly all actives have a fitted effect of over 40% in size
Summary of the method: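 Measures cytotoxicity alongside the ER-alpha antagonist readout: VM7Luc4E2 cells, charcoal-stripped serum, 0.1 nM 17beta-estradiol final, 22 hr compound incubation at 37C, CellTiter-Fluor fluorescence.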

[12] = qHTS assay to identify small molecule antagonists of the androgen receptor (AR) signaling pathway using the MDA cell line in the presence of 0.5 nM R1881 - cell viability counter screen (AID 1259242); note: nearly all actives have a fitted effect of over 45% in size
Summary of the method: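 Viability of MDA-kb2 cells was multiplexed with the luciferase AR readout; after 16 hr with compounds and R1881 at 0.5 nM final, CellTiter-Fluor fluorescence was recorded.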

[13] = molecular target: Estrogen receptor (Homo sapiens) (UniProt P03372); test: qHTS assay to identify small molecule antagonists of the estrogen receptor alpha (ER-alpha) signaling pathway using the BG1 cell line in the presence of 0.1 nM 17-beta-estradiol (AID 1259244); note: nearly all actives have a fitted effect of over 50% in size
Sequence of Estrogen receptor (Homo sapiens) (P03372 whole entry, looked up): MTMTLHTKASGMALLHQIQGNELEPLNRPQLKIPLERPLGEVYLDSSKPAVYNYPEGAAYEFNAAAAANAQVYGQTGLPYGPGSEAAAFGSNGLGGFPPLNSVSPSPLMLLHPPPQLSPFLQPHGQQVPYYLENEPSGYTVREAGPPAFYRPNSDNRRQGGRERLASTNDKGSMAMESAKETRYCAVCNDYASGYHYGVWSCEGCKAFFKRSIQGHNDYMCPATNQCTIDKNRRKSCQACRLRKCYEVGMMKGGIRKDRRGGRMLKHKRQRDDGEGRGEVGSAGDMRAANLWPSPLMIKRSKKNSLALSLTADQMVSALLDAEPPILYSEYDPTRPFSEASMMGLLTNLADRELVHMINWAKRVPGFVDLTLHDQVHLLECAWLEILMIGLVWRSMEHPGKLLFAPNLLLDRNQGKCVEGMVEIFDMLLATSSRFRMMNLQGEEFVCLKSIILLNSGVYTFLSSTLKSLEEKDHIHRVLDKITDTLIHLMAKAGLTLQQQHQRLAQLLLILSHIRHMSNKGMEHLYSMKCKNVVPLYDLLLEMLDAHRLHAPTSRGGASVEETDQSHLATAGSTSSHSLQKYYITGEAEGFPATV
Summary of the method: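 Estradiol at 0.1 nM (final) stimulates the endogenous ER-alpha of VM7Luc4E2 cells carrying an ERE-driven luciferase; compounds are co-incubated 22 h at 37C and luciferase output quantified by luminescence.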

[14] = qHTS assay to identify small molecule phospholipidosis (PLD) inducers (AID 1259344; active = well fitted curve in the direction sought with a large enough effect; an effect the other way counts as inactive or inconclusive; note: potency is the fitted concentration of half-maximal effect)
Summary of the method: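 HepG2 cells on collagen I, attached 4 h at 37 C, were co-treated with compound and LipidTOX Red dye for 24 h at 37 C, then fixed with paraformaldehyde plus Hoechst 33342 and imaged by high-content microscopy for phospholipid accumulation.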

[15] = qHTS assay to identify small molecule HDAC inhibitors (AID 1259364);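 note: wild-type HCT-116 cells with endogenous class I/II HDAC activity; top concentration of the series differs between compounds; nearly all actives have a fitted effect of over 45% in size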
Summary of the method: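 Read-out: luminescence of HDAC-Glo I/II reagent, 30 min RT, reflecting class I/II deacetylase activity in whole HCT-116 cells pre-exposed 2 h to DMSO-dissolved compounds.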

[16] = qHTS assay to identify small molecule HDAC inhibitors - cell viability counter screen (AID 1259365)
Summary of the method: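 Following a 2hr exposure of overnight-plated wild-type HCT-116 cells to DMSO-delivered compounds, CellTiter-Glo was added and luminescence recorded after 30min at room temperature.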

[17] = qHTS assay to identify small molecule agonists of the sonic hedgehog signaling (Shh) pathway - cell viability counter screen (AID 1259366); note: nearly all actives have a fitted effect of over 50% in size; note: potency is the fitted concentration of half-maximal effect
Summary of the method: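 After a 4hr attachment at 37C, NIH/3T3 cells bearing an integrated Gli1-driven luciferase reporter were dosed with compounds. Treatment lasted 24hr, with the final hour including CellTiter-Fluor for a fluorescence viability measurement.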

[18] = qHTS assay to identify small molecule antagonists of the sonic hedgehog signaling (Shh) pathway - cell viability counter screen (AID 1259367); note: nearly all actives have a fitted effect of over 55% in size; note: potency is the fitted concentration of half-maximal effect
Summary of the method: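 NIH/3T3-derived Gli1-Luc reporter cells (2,000 per well) rested 4 hr at 37 C, then received DMSO compounds plus conditioned medium. After 23 hr of treatment, CellTiter-Fluor was added for 1 hr at 37C and fluorescence read.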

[19] = qHTS RealTime-Glo MT Cell Viability Assay in HEK293 cells - 24 hour (AID 1224886)
Summary of the method: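 Luminescence generated by NanoLuc from substrate produced by living HEK293 cells served as the viability signal. Each value reflects the reading at its stated time point during continuous 40 h compound exposure at 37 C.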

Measured: Potency

COc1cc(CC(C)N)cc(OC)c1OC (centres undefined)
inactive: [1] | [2] | [3] | [4] | [5] | [6] | [7] | [8] | [9] | [10] | [11] | [12] | [13] | [14] | [15] | [16] | [17] | [18]

NC1(c2ccccc2)CCCCC1
active: [14] 8.91 µM | [17] 30.4 µM | [18] 27.1 µM
inactive: [1] | [2] | [3] | [4] | [5] | [6] | [19] | [8] | [9] | [10] | [11] | [12] | [13] | [15] | [16]

C=C1C[C@@H]2[C@H](CC[C@]3(C)C(=O)CC[C@@H]23)[C@@]2(C)C=CC(=O)C=C12
inactive: [1] | [2] | [3] | [4] | [5] | [6] | [19] | [7] | [10] | [11] | [12] | [14] | [15] | [16] | [17] | [18]

CC(C)[C@]12CC(=O)[C@H](C)[C@H]1C2
inactive: [1] | [2] | [3] | [4] | [5] | [6] | [19] | [7] | [9] | [10] | [11] | [12] | [15] | [16] | [17] | [18]

O=C(NC(O)C(Cl)(Cl)Cl)NC(O)C(Cl)(Cl)Cl (centres undefined)
inactive: [1] | [2] | [3] | [4] | [5] | [6] | [19] | [8] | [9] | [10] | [11] | [12] | [13] | [14] | [15] | [16] | [17] | [18]

C=C1CC[C@@]2(O)[C@H]3Cc4ccc(O)c5c4[C@@]2(CCN3CC2CC2)[C@H]1O5
inactive: [1] | [2] | [3] | [4] | [5] | [6] | [19] | [9] | [10] | [11] | [12] | [14] | [15] | [16] | [17] | [18]

CC(C)c1ccc(O)cc1
inactive: [1] | [2] | [3] | [4] | [5] | [6] | [19] | [8] | [9] | [10] | [11] | [12] | [15] | [16] | [17] | [18]

Cc1ccc(-c2nc3ccc(C)cn3c2CC(=O)N(C)C)cc1
inactive: [1] | [2] | [3] | [4] | [5] | [6] | [7] | [8] | [9] | [10] | [11] | [12] | [13] | [14] | [15] | [16]
